# According to PubChem BioAssay:
# A number with no mark means an inactive call. How the calls were made is not given here.
# Target: Pantothenate synthetase (Mycobacterium tuberculosis (strain ATCC 25618 / H37Rv)) (UniProt P9WIL5)
# Experiment: Recombinant Mtb pantothenate synthetase (PanC) inhibitors, coupled enzyme, confirmatory (AID 375);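 further: 0% = full reaction with vehicle and 100% = no enzyme background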
# Conditions: coupled enzyme assay; at 10 µM, stronger effect = higher value
# Pantothenate synthetase (Mycobacterium tuberculosis (strain ATCC 25618 / H37Rv)), sequence (P9WIL5 whole entry, looked up): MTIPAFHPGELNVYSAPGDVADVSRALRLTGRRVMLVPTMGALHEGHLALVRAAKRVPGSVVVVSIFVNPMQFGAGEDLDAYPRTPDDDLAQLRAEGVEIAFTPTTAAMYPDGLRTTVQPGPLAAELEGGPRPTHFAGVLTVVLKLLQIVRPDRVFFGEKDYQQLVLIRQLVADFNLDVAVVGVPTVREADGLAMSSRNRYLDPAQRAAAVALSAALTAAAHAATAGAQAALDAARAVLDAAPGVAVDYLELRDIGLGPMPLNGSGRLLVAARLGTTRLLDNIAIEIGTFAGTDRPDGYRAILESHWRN
row,SMILES,inhibition
1,Nc1nc(SCc2nc3scc(-c4cccs4)c3c(=O)[nH]2)n[nH]1,6%
2,CCN(CC)CCOC(=O)C(c1ccccc1)c1ccccc1,0%
3,CCn1nnc(NC(=O)c2cc3ccccc3o2)n1,0%
4,COc1cccc(N(C(=O)c2ccco2)C(C(=O)NC2CCCC2)c2ccc(N(C)C)cc2)c1 (stereo not given),0%
5,O=C(CSc1nnnn1-c1ccccc1)c1cc2ccccc2oc1=O,0%
6,COc1cc2c(cc1OC)C(C)N(C(=O)Cn1ncc3c1-c1ccccc1OC3)CC2 (stereo not given),0%
7,O=C(Nc1cccc(Cl)c1)N1CCN(Cc2ccccc2)CC1,5%
8,CSCCC(NC(=O)c1ccco1)C(=O)O (stereo not given),0%
9,CCOC(=O)N1CCN(C(=O)c2ccc(CS(=O)(=O)c3c(Cl)cccc3Cl)o2)CC1,0%
10,O=c1c(-c2ccccc2)coc2c(CN3CCOCC3)c(O)ccc12,6%
11,Cc1cc(C)n(-c2ccc(C(=O)Oc3ccc4c(c3)OCO4)cc2)n1,1%
12,COc1ccc(S(=O)(=O)NCCSCc2ccco2)cc1Cl,0%
13,CC(=O)c1c(OC(=O)c2ccco2)c2ccccc2n1C,0%
14,CCOC(=O)CC1=C(C(=O)OCC)C(c2ccc(C)o2)C(C#N)=C(N)O1 (stereo not given),0%
15,CC(C)C(c1nnnn1C1CCCC1)N1CCCc2ccccc21 (stereo not given),0%
16,O=C1CC(c2ccccc2)CC(O)=C1C=NCCCN1CCOCC1 (stereo not given),5%
17,Cc1csc(NC(=O)C(Cc2ccccc2)n2cccc2)n1 (stereo not given),5%
18,Cc1cc(NC(=O)c2ccc3c(c2)C(=O)N(Cc2cccnc2)C3=O)no1,0%
19,Cc1ccc(-c2cc(C(F)(F)F)n3ncc(C(=O)O)c3n2)cc1,5%
20,COCC(=O)N(Cc1cc2cc(OC)ccc2[nH]c1=O)c1ccccc1,0%

row,SMILES,inhibition
1,O=c1cc(NCc2ccccc2)nc2n1CCCS2,0%
2,CCCCCc1c(C)nc(N2CCc3ccccc32)[nH]c1=O,0%
3,C=C(C)Cn1c(-c2ccccc2)nc2ccccc21,0%
4,CC(C)[C@H](NC(=O)OC(C)(C)C)c1nnc(SCC(=O)Nc2ccc(Br)cc2)o1,0%
5,COc1ccc(C(O)Cn2c(=N)n(CCCN(C)C)c3ccccc32)cc1 (stereo not given),0%
6,CCOc1ccccc1OCCn1nnc2ccccc21,4%
7,Cc1ccc2[nH]c(=O)c(CN(CCCN3CCOCC3)C(=O)Nc3cccc(Cl)c3)cc2c1,0%
8,C=CCN(CC=C)C(=O)CN1C(=O)c2ccccc2C1=O,0%
9,CCCCNC(=O)CSc1nc2ccc(N3CCOCC3)cc2c(=O)n1CCc1ccccc1,15%
10,COc1ccc(-n2c(=O)c3c4c(sc3n3cnnc23)CC(C)CC4)cc1 (stereo not given),1%
11,CCOC(=O)Nc1c(C(=O)OC)[nH]c2cccc(OC)c12,0%
12,CCOc1ccccc1-n1c(SCC(=O)NC(C)CC)nnc1-c1ccoc1C (stereo not given),0%
13,CCSc1nc2ccccc2n1CC(N)=O,4%
14,CC1=C(C(=O)N2CCOCC2)C(c2ccccc2F)C2=C(CCCC2=O)N1 (stereo not given),3%
15,Cc1occc1-c1nnc(SCC(=O)N2CCc3ccccc32)o1,0%
16,CCN1CCN(C(=O)N[C@@H](C(=O)N[C@@H]2C(=O)N3[C@@H]2SC(C)(C)[C@@H]3C(=O)O)c2ccccc2)C(=O)C1=O,2%
17,Cc1cc(C)n2nc3nc(N4CCCCC4)nc(-c4ccco4)c3c2n1,25%
18,CCN1CCCC1CNCc1ccc(Cl)cc1Cl (stereo not given),0%
19,CCc1cc(=O)oc2cc(OC(C)=O)cc(OC(C)=O)c12,0%
20,CCOC(=O)c1c(C)[nH]c(C(=O)COC(=O)C2CC2C)c1C (stereo not given),0%
